Assay results reported in the supplement of paper PMC11417369.
The full ranking holds about 25,000 sequences; the median of “ln(normalized median fluorescence intensity)” is about 6.7, and the highest 2% start at about 10. The list comes from a sample in which the highest values are over-represented; it also holds similar and randomly drawn sequences.

System: PfHDP1 homeodomain (GST-tagged)
Test: gcPBM binding intensity (ln(normalized median fluorescence intensity)); higher = stronger DNA binding
Outline: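 GST-fused DNA-binding domains of P. falciparum, expressed in E. coli, were applied at about 25 μg on average for 1 h to an Agilent 4 × 180k array of primer-extended double-stranded 36-bp intergenic genomic probes and negative controls. Binding intensity is the highest Masliner-normalised natural-log median intensity across replicate spots of either probe orientation, measured with Alexa488 anti-GST antibody and a 488 nm scan.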

Sequence | gcPBM binding intensity (ln)
ATATTTAAACGATGGTGTACATATATTACAAGTTGT [XGTACX_site1743] | 7.03
ATATATATTTAAAAAAGTACAGAAGAAAATAACCCA [XGTACX_site642] | 7.19
TGTATGTTTGGGTGCACACATAAATATTATATATAG [CACACA_site3397] | 10.2
GCTAAACAATAGTTTGCACACAATTTAAATATATAT [CACACA_site193] | 10.3
TTTTTTTTTCCGTGTTGTACAAAAAAAAAGATTTTG [XGTACX_site3925] | 6.21
ATAAAATATATATATATAAAAATAAATACATAAATA [GTGCAC_negctrl_site157] | 6.31
TGAACTCATAGGAAAACACACATATGTGTAATATAT [CACACA_site4267] | 7.27
GCCAATAAAGATGTGGTGCATTATATATATATATAT | 10.7
CCAATACTGTTTAAATGTACAAGTAGGAGGTTAATT [XGTACX_site7260] | 6.64
AAAAATATATATATATATATATATATATTATTTTTT [TGCATGCA_negctrl_site378] | 7
ATTTTTATATAATGAACACACATATTATATCATTTA [CACACA_site1572] | 6.51
ATATATATTTTTTAAACACACACATAAATATTTGTG [CACACA_site8936] | 6.94
TTATAAAATGGGCAAACACACACAAAAAAAAGATAT [CACACA_site8476] | 7.42
ATACATGTTTTATGTGCACACAAAGTTGTTATGAGG [CACACA_site4032] | 10.8
TACGTAAATTCTAATACACACTATAGGATATTCTGC [CACACA_site7248] | 6.41
TAAACATAAATATGCACACATATACATATATTCATA [CACACA_site2667] | 9.75
TATTTATGCACGCGTGCACACACATATGAAAAAAGG [CACACA_site9090] | 10.9
ATTAAATGCAGTTCGGTGCATTAAGGTTATGATGAA [GTGCAC_site9883] | 10.7
AAAATTAAAAATAACACACACATATATATATTTATA [CACACA_site2776] | 6.54
ACTGAAAAAAGAAATACACACATTCTGGATCAGATA [CACACA_site7760] | 6.39
ATTTTTTTTTGTGTATATAAATAAATAAATATATAT [GTGCAC_negctrl_site603] | 6.47
ATATATATATATATTGCACACATATAAATATATATA [CACACA_site8167] | 10.9

Sequence | gcPBM binding intensity (ln)
TTCATATAAATACATGCACACAAAAATATCAATACA [CACACA_site8753] | 8.91
TGTGTTTATACGTTTTGTACATATTTTTATTTTGTA [XGTACX_site6425] | 6.74
ATTGTATGCACGTCTGCACACTTTTTTTTTTTTTTT [CACACA_site2082] | 11
ATTATTCTATATGAAACATGCATACATTTGTATTTT [TGCATGCA_site823] | 6.53
TTATATTTTACAAATGCACACATAATTTTTTTTTTT [CACACA_site8890] | 9.76
TTTTATATTTTATGCACACTTATAAGAAATATGTAC [CACACA_site3040] | 10.6
TCCGTATAATTTTGCACACGAATATAAATTTGATAA [CACACA_site136] | 10.9
AGACACGTATACGATGCACACGTATGCTTTATATAT [CACACA_site9363] | 8.32
ATAATATATTTTTGAACACACAATATAGATTTATAT [CACACA_site7857] | 6.35
TAGCTTATAAGATATGCACACACAACACTTACAAAA [CACACA_site8174] | 9.5
TATATAACATATGGGACACACATGCAACTGTTATAT [CACACA_site3792] | 6.89
ATTATATATATATATACACACACACCCTAAAAATAT [CACACA_site8463] | 7.22
TTATTTTTTTTATATATATGTATAAATATATATATA [XGTACX_negctrl_site441] | 7.84
TATTTCATTAATGTCACTTTGAAAGAAATGAAAAAA [CACACA_negctrl_site1803] | 6.44
ATATAAAAAAATTGCACACATAAATATATACATATA [CACACA_site1218] | 10.1
TTTCAATGTGACACGTGTCCGTAAAATTACATAATT [XGTACX_site7073] | 6.61
TATCCTAACTTTAGATGTACACAAATAAAAAAAAAA [XGTACX_site4491] | 6.32
TATATCTTACTTTTTGCACACACTAATATTATTGTT [CACACA_site1640] | 10.1
AAATTCCACCAACACACACACATATAAATAAATAAA [CACACA_site1233] | 6.84
TATATTAAACTTTGCACACATAATTTAACTACAAAG [CACACA_site3441] | 10.5
TATTAATTATAAGATGCATGTGCAAAAATATGTTCC [TGCATGCA_site51] | 10.2
ACACAAAACAAAAAGGTGCTGTATAAATGGGTGTAT [GTGCAC_site9905] | 7
